How the values were obtained:
ETS1 [1] = biological target: T1, ETS1 (UniProt P14921); assay: ETS1 binding intensity (PBM fluorescence), ETS1 alone (arbitrary fluorescence units); higher = stronger binding; conditions: ETS1 concentration 1 nM; RUNX1 concentration 0 nM
T1 sequence: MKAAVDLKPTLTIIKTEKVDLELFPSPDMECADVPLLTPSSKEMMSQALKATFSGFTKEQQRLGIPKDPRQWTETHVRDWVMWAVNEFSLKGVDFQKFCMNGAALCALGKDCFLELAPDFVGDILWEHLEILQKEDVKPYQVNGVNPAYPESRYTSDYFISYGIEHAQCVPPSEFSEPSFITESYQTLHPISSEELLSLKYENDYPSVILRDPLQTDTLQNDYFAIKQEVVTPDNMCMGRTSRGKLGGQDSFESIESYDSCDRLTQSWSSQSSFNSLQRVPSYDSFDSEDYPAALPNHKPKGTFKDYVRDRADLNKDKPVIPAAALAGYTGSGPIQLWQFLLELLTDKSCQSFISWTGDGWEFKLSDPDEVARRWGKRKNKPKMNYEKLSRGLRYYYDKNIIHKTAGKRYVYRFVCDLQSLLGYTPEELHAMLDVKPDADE

RUNX1 [2] = biological target: RUNX1 (UniProt Q01196); assay: RUNX1 binding intensity (PBM fluorescence), RUNX1 alone (arbitrary fluorescence units); higher = stronger binding; conditions: RUNX1 concentration 2 nM; ETS1 concentration 0 nM
Description: (§1)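 Cooperative gcPBM on 36-bp genomic probes with neighbouring ETS1 and RUNX1 sites. Recombinant human RUNX1 (2 nM) was incubated alone or with ETS1 (25 nM) and detected with anti-RUNX1 antibody plus Alexa488 secondary. Values are medians over 4 replicate spots; the RUNX1+ETS1 data were normalised to the RUNX1-only data. The probes sit in constant array flanks that are not printed.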

ETS1 [3] = biological target: T1, ETS1; assay: ETS1 binding intensity (PBM fluorescence) in presence of RUNX1, normalised to ETS1-only experiment (arbitrary fluorescence units); higher = stronger binding; conditions: ETS1 concentration 1 nM; RUNX1 concentration 25 nM
RUNX1 [4] = biological target: RUNX1 (UniProt Q01196); assay: RUNX1 binding intensity (PBM fluorescence) in presence of ETS1, normalised to RUNX1-only experiment (arbitrary fluorescence units); higher = stronger binding; conditions: RUNX1 concentration 2 nM; ETS1 concentration 25 nM
Description: as §1
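Wherever RUNX1 binding intensity (PBM fluorescence) in presence of ETS1, normalised to RUNX1-only experiment is given: Full-length recombinant human ETS1 or RUNX1 bound to double-stranded 36-bp genomic probes on microarrays, detected by protein-specific primary antibody and Alexa488 secondary, spot fluorescence as median of four replicate spots.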
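Wherever RUNX1 binding intensity (PBM fluorescence), RUNX1 alone is given: Full-length recombinant human RUNX1 bound to double-stranded 36-bp genomic probes on a high-density microarray, scored as Alexa488 fluorescence per spot via anti-RUNX1 antibody, median of four replicate spots.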

Chain of RUNX1 (Q01196 whole entry): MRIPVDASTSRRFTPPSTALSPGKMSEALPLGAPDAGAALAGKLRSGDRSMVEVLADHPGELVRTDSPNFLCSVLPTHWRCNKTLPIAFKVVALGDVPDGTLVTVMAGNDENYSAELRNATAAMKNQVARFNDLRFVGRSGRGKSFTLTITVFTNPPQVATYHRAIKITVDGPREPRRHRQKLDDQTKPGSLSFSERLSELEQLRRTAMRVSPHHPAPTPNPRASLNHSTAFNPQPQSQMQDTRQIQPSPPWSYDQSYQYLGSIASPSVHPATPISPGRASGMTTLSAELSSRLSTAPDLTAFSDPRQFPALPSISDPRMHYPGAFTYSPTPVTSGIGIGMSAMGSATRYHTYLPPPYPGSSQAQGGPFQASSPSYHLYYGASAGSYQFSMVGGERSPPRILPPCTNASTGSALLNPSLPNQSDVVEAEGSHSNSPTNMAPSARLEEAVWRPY

## CCATTTCCGCGCACGTCTGCAGATGCGGTAGTCGAT
ETS1 [1]
  ETS1 binding intensity: 413
RUNX1 [2]
  RUNX1 binding intensity: 853
ETS1 [3]
  ETS1 binding intensity: 463
RUNX1 [4]
  RUNX1 binding intensity: 1830

## AAAGCAAACAGGAAGTGCTGTGGTAACAAGGCCCCA
ETS1 [1]
  ETS1 binding intensity: 6830
RUNX1 [2]
  RUNX1 binding intensity: 728
ETS1 [3]
  ETS1 binding intensity: 14500
RUNX1 [4]
  RUNX1 binding intensity: 1820

## CTGGTAGAAAAGGAAGCAGGTTGTGGTGAGCATTTA
ETS1 [1]
  ETS1 binding intensity: 837
RUNX1 [2]
  RUNX1 binding intensity: 767
ETS1 [3]
  ETS1 binding intensity: 1720
RUNX1 [4]
  RUNX1 binding intensity: 932

## GCTGTCCGTTTCCGAGATGTTAATGCGGGATCTTGC
ETS1 [1]
  ETS1 binding intensity: 473
RUNX1 [2]
  RUNX1 binding intensity: 920
ETS1 [3]
  ETS1 binding intensity: 402
RUNX1 [4]
  RUNX1 binding intensity: 988

## TCTGGGACAGGAAAGACTTGTGGTTACTGCTGTTGA
ETS1 [1]
  ETS1 binding intensity: 808
RUNX1 [2]
  RUNX1 binding intensity: 1390
ETS1 [3]
  ETS1 binding intensity: 4470
RUNX1 [4]
  RUNX1 binding intensity: 3160

## CCCAACCATTTCCGCCACACCTCCAACCCACTGCCG
ETS1 [1]
  ETS1 binding intensity: 647
RUNX1 [2]
  RUNX1 binding intensity: 2030
ETS1 [3]
  ETS1 binding intensity: 542
RUNX1 [4]
  RUNX1 binding intensity: 4660

## GCCACAGCCGGAAGCAGGCTGACCACAAGTGCTAAG
ETS1 [1]
  ETS1 binding intensity: 1880
RUNX1 [2]
  RUNX1 binding intensity: 1310
ETS1 [3]
  ETS1 binding intensity: 18700
RUNX1 [4]
  RUNX1 binding intensity: 6190

## GCCAGGAGGACTTCCGGGTGGGTGTGGTATCTGCGA
ETS1 [1]
  ETS1 binding intensity: 1320
RUNX1 [2]
  RUNX1 binding intensity: 780
ETS1 [3]
  ETS1 binding intensity: 2540
RUNX1 [4]
  RUNX1 binding intensity: 2300

## GAGGCAGGCGGATGTCAGTGTGGTTAGAGCACAGTG
ETS1 [1]
  ETS1 binding intensity: 1170
RUNX1 [2]
  RUNX1 binding intensity: 782
ETS1 [3]
  ETS1 binding intensity: 3310
RUNX1 [4]
  RUNX1 binding intensity: 1960

## GGTGACACGGCCGGCTTCCTGCCGCAGAGCTCCTGG
ETS1 [1]
  ETS1 binding intensity: 719
RUNX1 [2]
  RUNX1 binding intensity: 768
ETS1 [3]
  ETS1 binding intensity: 639
RUNX1 [4]
  RUNX1 binding intensity: 1040

## GCCCCCGGCTGGGCAGGATGTGGTGGCAGCTGCAGG
ETS1 [1]
  ETS1 binding intensity: 4040
RUNX1 [2]
  RUNX1 binding intensity: 743
ETS1 [3]
  ETS1 binding intensity: 5380
RUNX1 [4]
  RUNX1 binding intensity: 1320

## CTAGGCCACCGGAAGTCTCCGCAGTGGTTTTGCAAA
ETS1 [1]
  ETS1 binding intensity: 14900
RUNX1 [2]
  RUNX1 binding intensity: 762
ETS1 [3]
  ETS1 binding intensity: 25800
RUNX1 [4]
  RUNX1 binding intensity: 1610

## GCAGGGGCCCATTTCCTGCCACAAGCCCACACAGGA
ETS1 [1]
  ETS1 binding intensity: 1390
RUNX1 [2]
  RUNX1 binding intensity: 749
ETS1 [3]
  ETS1 binding intensity: 1280
RUNX1 [4]
  RUNX1 binding intensity: 1750

## GAGAGAGGCAGGAAGTGTTGTGGTTATTGTTTGAGC
ETS1 [1]
  ETS1 binding intensity: 4710
RUNX1 [2]
  RUNX1 binding intensity: 1240
ETS1 [3]
  ETS1 binding intensity: 24200
RUNX1 [4]
  RUNX1 binding intensity: 2210

## CCTTTACTTCCTTTTACTTCTAACCACAGAATTAAA
ETS1 [1]
  ETS1 binding intensity: 444
RUNX1 [2]
  RUNX1 binding intensity: 7760
ETS1 [3]
  ETS1 binding intensity: 1810
RUNX1 [4]
  RUNX1 binding intensity: 14200

## GCAGGGACCGGAAGTCCATGGCTCTGCCGCAACCCT
ETS1 [1]
  ETS1 binding intensity: 13400
RUNX1 [2]
  RUNX1 binding intensity: 738
ETS1 [3]
  ETS1 binding intensity: 13700
RUNX1 [4]
  RUNX1 binding intensity: 1250

## GTCTGCTTAAAAACAGGAAACCACATATCTCCACCC
ETS1 [1]
  ETS1 binding intensity: 3670
RUNX1 [2]
  RUNX1 binding intensity: 1600
ETS1 [3]
  ETS1 binding intensity: 10700
RUNX1 [4]
  RUNX1 binding intensity: 1990

## GCTTCTTCAGCCACATCCTGACCACAGCCCAGATTC
ETS1 [1]
  ETS1 binding intensity: 496
RUNX1 [2]
  RUNX1 binding intensity: 2350
ETS1 [3]
  ETS1 binding intensity: 1270
RUNX1 [4]
  RUNX1 binding intensity: 5070

## AGGTTCCGGCGAAAGTGACCGAAAGTAACCGCCGGG
ETS1 [1]
  ETS1 binding intensity: 351
RUNX1 [2]
  RUNX1 binding intensity: 670
ETS1 [3]
  ETS1 binding intensity: 518
RUNX1 [4]
  RUNX1 binding intensity: 967

## AGCTCTGCCAGGAAGTGAGAACCACAGGCCTCCCCT
ETS1 [1]
  ETS1 binding intensity: 1570
RUNX1 [2]
  RUNX1 binding intensity: 837
ETS1 [3]
  ETS1 binding intensity: 3140
RUNX1 [4]
  RUNX1 binding intensity: 1350

## AATCCACCGGAAACACTTAGACGCCGCAACCCCAGT
ETS1 [1]
  ETS1 binding intensity: 3660
RUNX1 [2]
  RUNX1 binding intensity: 895
ETS1 [3]
  ETS1 binding intensity: 5740
RUNX1 [4]
  RUNX1 binding intensity: 1590

## AAATATAGTGCTAAAGGAAGTGGTTTTCATGCAACT
ETS1 [1]
  ETS1 binding intensity: 2380
RUNX1 [2]
  RUNX1 binding intensity: 670
ETS1 [3]
  ETS1 binding intensity: 4140
RUNX1 [4]
  RUNX1 binding intensity: 1080

## GTGGCGGGGCGGAAGTTCACATGTGTGGTATGTAGA
ETS1 [1]
  ETS1 binding intensity: 2720
RUNX1 [2]
  RUNX1 binding intensity: 940
ETS1 [3]
  ETS1 binding intensity: 5000
RUNX1 [4]
  RUNX1 binding intensity: 1430

## GCTTGCTCCCACAGGAAACCGCAGGCTTCGGGCACA
ETS1 [1]
  ETS1 binding intensity: 3190
RUNX1 [2]
  RUNX1 binding intensity: 7370
ETS1 [3]
  ETS1 binding intensity: 9810
RUNX1 [4]
  RUNX1 binding intensity: 12000

## GCGAGCACTTCCGGTGTGTGAGCCTGCGGTTGCTAC
ETS1 [1]
  ETS1 binding intensity: 7480
RUNX1 [2]
  RUNX1 binding intensity: 845
ETS1 [3]
  ETS1 binding intensity: 22400
RUNX1 [4]
  RUNX1 binding intensity: 3050

## GAGTGACTGCTAACGGATGTGTGGTTTCTTTAGTTT
ETS1 [1]
  ETS1 binding intensity: 2000
RUNX1 [2]
  RUNX1 binding intensity: 926
ETS1 [3]
  ETS1 binding intensity: 6590
RUNX1 [4]
  RUNX1 binding intensity: 1470

## AAGACAACATCCTGCCGGCACAGCCTGCGGGTTACT
ETS1 [1]
  ETS1 binding intensity: 576
RUNX1 [2]
  RUNX1 binding intensity: 720
ETS1 [3]
  ETS1 binding intensity: 1480
RUNX1 [4]
  RUNX1 binding intensity: 1420

## AAGAACCTAGAGGATGTGTGGTTTTATGTGCAGGGT
ETS1 [1]
  ETS1 binding intensity: 710
RUNX1 [2]
  RUNX1 binding intensity: 914
ETS1 [3]
  ETS1 binding intensity: 1830
RUNX1 [4]
  RUNX1 binding intensity: 1150

## TTTCTGACACTCTCAGGATGTGGGTTTTCGCACTGT
ETS1 [1]
  ETS1 binding intensity: 1230
RUNX1 [2]
  RUNX1 binding intensity: 797
ETS1 [3]
  ETS1 binding intensity: 6000
RUNX1 [4]
  RUNX1 binding intensity: 1350

## AGAAACATCCTGCCCAGCCACCTGACCACAAGGCAC
ETS1 [1]
  ETS1 binding intensity: 377
RUNX1 [2]
  RUNX1 binding intensity: 1280
ETS1 [3]
  ETS1 binding intensity: 1070
RUNX1 [4]
  RUNX1 binding intensity: 3130

## TGCAATCAGGAAGCCTGCCCCTCTAGAACCACAAAA
ETS1 [1]
  ETS1 binding intensity: 540
RUNX1 [2]
  RUNX1 binding intensity: 882
ETS1 [3]
  ETS1 binding intensity: 1210
RUNX1 [4]
  RUNX1 binding intensity: 892

## ACAAAACAAACACATCCCCCAAACCGCCAAACTACA
ETS1 [1]
  ETS1 binding intensity: 606
RUNX1 [2]
  RUNX1 binding intensity: 1310
ETS1 [3]
  ETS1 binding intensity: 627
RUNX1 [4]
  RUNX1 binding intensity: 1300

## ACCAGAACAGGAAATGTTAGTGGTTGAGTTAACGGT
ETS1 [1]
  ETS1 binding intensity: 3760
RUNX1 [2]
  RUNX1 binding intensity: 700
ETS1 [3]
  ETS1 binding intensity: 5800
RUNX1 [4]
  RUNX1 binding intensity: 1260

## TGAAGTTGGTGTTTTCCGGGGGCGGTTTTTCCATTG
ETS1 [1]
  ETS1 binding intensity: 504
RUNX1 [2]
  RUNX1 binding intensity: 897
ETS1 [3]
  ETS1 binding intensity: 451
RUNX1 [4]
  RUNX1 binding intensity: 969

## GGGGGAGTTTTCGGAAGCGCTAACCGCGTTGGGGCC
ETS1 [1]
  ETS1 binding intensity: 365
RUNX1 [2]
  RUNX1 binding intensity: 860
ETS1 [3]
  ETS1 binding intensity: 874
RUNX1 [4]
  RUNX1 binding intensity: 954

## ACAAAGAAACCTACATCCTAAGCCACAGAATACAGC
ETS1 [1]
  ETS1 binding intensity: 545
RUNX1 [2]
  RUNX1 binding intensity: 930
ETS1 [3]
  ETS1 binding intensity: 523
RUNX1 [4]
  RUNX1 binding intensity: 881

## GATTTGTCACAGGAAGTACCCACAGGCCAAGAAGTG
ETS1 [1]
  ETS1 binding intensity: 5230
RUNX1 [2]
  RUNX1 binding intensity: 817
ETS1 [3]
  ETS1 binding intensity: 5790
RUNX1 [4]
  RUNX1 binding intensity: 1260
